The supplement of paper PMC11219838
Unmarked numbers belong to inactive results.

test system: Caenorhabditis elegans L1 (N2); test: survival and reproduction score of C. elegans L1 (0: 0-10 living worms, 1: 11-20, 2: 21-50, 3: >50, 4: overgrown) (score 0-4); higher = more worms, less nematicidal, active = 1 or less; extreme values may be limits of the assay; conditions: 60 µM; 6 days; temperature: 20 °C
Procedure, shortened: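 In liquid NGM with E. coli HB101, approximately 20 synchronized C. elegans N2 L1s per 96-well well were exposed to compound at 60 µM final (0.6% v/v DMSO) for 6 days at 20 °C with shaking at 200 rpm in sealed plates. Survival and reproduction were judged under a dissection microscope as an ordinal rating of living worms per well. Ratings went from 0 (0–10 worms) to 4 (overgrown, starved) and were averaged over two biological replicates.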

Structure (SMILES)	survival and reproduction score
Cc1ccc(-c2noc(-c3ccc(Br)cc3)n2)cc1	4
Cn1c(SCc2cccc(F)c2)nnc1-c1ccco1	4
Brc1ccc(-c2nnc(-c3cccs3)o2)o1	0 (active)
CNC(=O)c1ccccc1-c1nc(-c2ccc(F)cc2)no1	4
CN(C)c1ccc(-c2nnc(SCc3ccccc3)o2)cc1	4
CCc1ccc(OCc2nc(-c3ccccn3)no2)cc1	3
Fc1ccc(OCc2nc(-c3ccccc3)no2)cc1	3.5
Cc1cc(C)c(OCc2nc(-c3ccncc3)no2)c(C)c1	4
N#Cc1ccccc1CSc1nnc(-c2ccccc2)o1	4
COc1ccc(-c2nc(-c3ccc(C(F)(F)F)cc3)no2)cc1	4
O=C(CSc1nnc(-c2cccc(Cl)c2)o1)NC1CCCCC1	4
CCCOc1ccc(-c2nc(-c3ccncc3)no2)cc1	0 (active)
Clc1ccc(-c2nc(C3CCCCC3)no2)cc1	4
CCc1ccc(OCc2nc(-c3cccc(OC)c3)no2)cc1	4
N#Cc1ccccc1CSc1nnc(-c2ccco2)o1	4
CCOC(=O)c1sc(NC(=O)CSc2nnc(-c3ccc(Cl)cc3)o2)c(C#N)c1C	4
Fc1ccccc1OCc1nc(-c2ccc(Cl)cc2)no1	4
COc1nc(-c2ccccc2)ccc1-c1noc(-c2ccco2)n1	1 (active)
O=C(Nc1ccccc1-c1nc(-c2cccnc2)no1)c1cccc(Cl)c1	4

Structure (SMILES)	survival and reproduction score
N#Cc1ccc(OCc2nc(-c3ccc(Br)o3)no2)cc1	4
CC1CCN(C(=O)CSc2nnc(-c3cccc(Cl)c3)o2)CC1	4
Brc1ccc(-c2noc(-c3cccs3)n2)o1	0 (active)
CCCOc1ccc(-c2ccc(-c3nc(-c4cccnc4)no3)cc2)cc1	4
CC(C)(C)c1ccc(-c2nc(-c3ccncc3)no2)cc1	0 (active)
COc1ccccc1-c1nnc(SCC(=O)Nc2ccc(C)cc2)o1	4
Clc1ccc(CSc2nnc(-c3ccccc3)o2)c(Cl)c1	4
COc1ccc(-c2nnc(SCC(=O)c3ccccc3)o2)cc1	4
COc1ccc(Cl)cc1-c1nnc(SCC(=O)Nc2nccs2)o1	4
Cc1cccc(OC(C)c2nc(-c3cccnc3)no2)c1 (stereo not drawn)	4
Brc1ccccc1-c1nc(-c2ccccc2)no1	0 (active)
COc1nc(-c2ccc(C)cc2)ccc1-c1noc(-c2cccc(C)c2)n1	4
CCCc1nnc(SCc2nnc(-c3ccccc3)o2)o1	4
Brc1ccc(CSc2nnc(-c3ccncc3)o2)cc1	4
Cc1ccc(NC(=O)CSc2nnc(-c3ccccc3)o2)cc1F	4
CC(C)Oc1ccc(-c2nc(-c3ccccc3)no2)cc1	0 (active)
O=C(CSc1nnc(-c2ccccc2Cl)o1)Nc1ccc(F)cc1	4
Cc1ccc(-c2nc(-c3ccncc3)no2)cc1Cl	0 (active)
Cc1cc(C)cc(-c2nc(-c3ccc(Cl)cc3)no2)c1	4
